Assay outcomes as filed in PubChem BioAssay.
Mtb bLac sens – beta-lactam sensitization of Mtb H37Rv; AID 434955; actives 0.27% (n = 330,000); M. tuberculosis H37Rv growth with meropenem, percent inhibition; inhibition, % at 25 µM; call rule not given here;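 also: growth measured after seven days incubation then overnight dye step; 0% = bacteria only wells and 100% = bacteria with antibiotic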
ugtP null kill – compounds lethal to S. aureus RN4220 ugtP deletion mutant. OD600 growth, 16 h. growth inhibition, % (concentration not given with the values). actives 0.54% (n = 330,000). AID 1259309; in the data active = growth inhibition above about 68%;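 also: plate controls were untreated wells for no effect and antibiotic for full effect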
RN4220 kill – S. aureus RN4220 growth inhibition; OD600, 16 h; inhibition, % (no concentration beside the values); actives 0.33% (n = 330,000); AID 1259311; in the data active = inhibition above about 85%;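 also: plate controls were untreated cells for no effect and reference antibiotic for full effect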
Mtb hypoxia inh – reduces hypoxia-regulated biosensor signal in M. tuberculosis; M. tuberculosis hypoxia-regulated fluorescent reporter, fluorescence; fluorescence inhibition, % (test concentration not listed); actives 0.1% (n = 300,000); AID 1159583; in the data active = fluorescence inhibition mostly above about 23%, no sharp cut-off; inactive = mostly below about 17%
An asterisk follows results filed as active; ? = inconclusive; / = no result shown. Only some compounds are listed: those with a hit (about 0.61% of all), similar ones and a draw of the others.

SMILES | Mtb bLac sens | ugtP null kill | RN4220 kill | Mtb hypoxia inh
O=C(CSc1nnc(-c2ccccc2)o1)N1CCCCC1 | 90 | -2 | 3 | /
COc1ccc2nc(N3C(=O)/C(=C/c4ccccc4)NC3=S)sc2c1 | 74 | 92* | 0 | 1
CC(C)=CCc1c(O)cc(O)c2c(=O)c3c(CC=C(C)C)c(O)ccc3oc12 | 7 | 100* | 100* | /
Oc1c(C(c2ccccn2)N2CCC(Cc3ccccc3)CC2)cc(Cl)c2cccnc12 (configuration not stated) | 0 | 88* | 93* | 8
Cc1ccc(S(=O)(=O)Nc2ccccc2-c2ccccc2NS(=O)(=O)c2ccc(C)cc2)cc1 | -3 | 9 | 28 | /
CSCCC(NC(=O)c1ccccc1Br)C(=O)NNC(=O)c1ccncc1 (configuration not stated) | 73 | 3 | -2 | 27*
CCSc1ncnc2sc3c(c12)CCC3 | -1 | 11 | 7 | 3
COc1ccc(-c2cc(C(F)(F)F)nc(N3CCN(C)CC3)n2)cc1 | -1 | 17 | 4 | 16
Cc1ccn(CC(=O)NN=Cc2cc([N+](=O)[O-])ccc2O)n1 | / | 83* | 93* | 3
Cc1ccc(C=Nc2sc3c(c2C#N)CCC3)o1 | / | 0 | 1 | /
CCOc1cc(CNCCO)cc(Br)c1OCc1ccc(Cl)cc1Cl | 100 | 98* | 100* | 25
CCCCCCCCCCOC(=O)C[N+](C)(C)C/C=C(/C)Cl | -4 | 100* | 16 | 1
Cc1ccc(C=CC(=O)NCCCc2ccccc2)cc1 | / | 3 | 2 | 7
OC(CNCC1CCCO1)Cn1c2ccc(Cl)cc2c2cc(Cl)ccc21 (configuration not stated) | 100 | -19 | 48 | 14
COC(=O)C1C[C@]2(Br)c3ccccc3N(S(=O)(=O)c3ccccc3)C2N1C(=O)OC (some centres not stated) | / | -7 | 11 | 3
COC(=O)C1=C(C(=O)OC)C2N(C)c3ccccc3[C@@]23CC(C(=O)OC)N=C3N1 (some centres not stated) | / | -1 | 5 | 1
C=CCOc1cccc(C2C(C(=O)c3cc4ccccc4o3)=C(O)C(=O)N2c2cc(C)on2)c1 (configuration not stated) | 2 | 100* | 100* | -8
CCCOc1ccc(C2C(C(=O)c3cc4ccccc4o3)=C(O)C(=O)N2c2cc(C)on2)cc1OC (configuration not stated) | 2 | 100* | 99* | -6
O=C(Nc1nnc(-c2ccccc2)s1)c1ccccc1O | -3 | 94* | 91* | 7
Cc1ccc(C(=O)OCC(=O)N2CCC(C)CC2)cc1S(=O)(=O)N1CCCCC1 | -12 | 1 | 3 | 4
Fc1ccc(NC(=S)NN=Cc2ccccc2Cl)cc1 | / | 86* | -4 | -6
O=C(NN=Cc1cccc2ccccc12)C1CC1 | / | -4 | -3 | 25
CCCCN(CCCC)S(=O)(=O)c1ccc(C(=O)Nc2nnc(CSC)o2)cc1 | 69 | 99* | 112* | /
C=CCN1C(=O)C(CC(=O)Nc2ccccc2F)SC1=Nc1nccs1 (configuration not stated) | / | 2 | 7 | 6
Clc1ccc(C(Cn2ccnc2)OCc2c(Cl)cccc2Cl)c(Cl)c1 (configuration not stated) | 97 | 94* | 72 | 24
SMILES | Mtb bLac sens | ugtP null kill | RN4220 kill | Mtb hypoxia inh
O=C(NN=Cc1ccc(OC(=O)c2ccccc2)cc1)c1ccc(CN2CCOCC2)cc1 | / | -9 | 3 | 4
CCCCOc1ccc(Cc2c(Cl)nc(SC)nc2N2CCOCC2)cc1 | 3 | 92* | -2 | 8
O=C(NC(=S)Nc1ccc(N2CCOCC2)cc1)c1ccc(Cl)cc1 | 3 | 87* | 3 | 26
CCC1Oc2ccccc2N(CC(=O)NC2CCCC2)C1=O (configuration not stated) | -2 | 30 | 1 | 0
O=[N+]([O-])c1cccnc1S(=O)(=O)c1ccccc1 | 100 | / | / | /
CCC(CO)[n+]1c(C)cc(/C=C2\Sc3ccccc3N2Cc2ccccc2)cc1C (configuration not stated) | 100 | 100* | 100* | /
Clc1ccc(C(Cn2ccnc2)OCc2csc3c(Cl)cccc23)c(Cl)c1 (configuration not stated) | 95 | 96* | 99* | 8
COc1cc2c(cc1OC)C1=C(C#N)CCC(=NS(=O)(=O)c3cccc(Cl)c3)N1CC2 | / | -6 | 3 | -1
O=C(O)COc1ccccc1C=NNC(=O)CN1CCN(Cc2ccc(Cl)cc2)CC1 | / | 3 | 4 | -2
NS(=O)(=O)c1ccc(NC(=O)c2ccc(Cl)c(S(=O)(=O)NCc3ccco3)c2)cc1 | -10 | 3 | -2 | 22*
CC(=NNC(=O)c1nnn(-c2nonc2N)c1-c1ccccc1)c1ccncc1 | / | -3 | 3 | 0
Cc1ccc(C)c(C(O)=C2C(=O)C(=O)N(CCCn3ccnc3)C2c2cccnc2)c1 (configuration not stated) | / | 0 | 4 | 6
Cc1ccc(C(=O)CC(=O)c2cccc(F)c2)c(O)c1 | 98 | 94* | 88* | 7
N=C1SCC(=O)N1c1ncc(Cc2cccc(Cl)c2)s1 | / | 98* | 97* | 16
CC(=NNC(=O)c1cc(-c2cccc([N+](=O)[O-])c2)n[nH]1)c1ccccc1O | / | -4 | 9 | 12
CC1(C)SC2C(NC(=O)C3(N)CCCCC3)C(=O)N2C1C(=O)O (configuration not stated) | / | 101* | 100* | 21
COc1ccccc1C(=O)Nc1ccc(C)cc1C(=O)c1ccccc1 | 82 | 93* | -3 | 11
C=CCn1c(O)c(C2=c3ccccc3=NC2=O)c2ccccc21 | 100 | 98* | 97* | 17
CCOC1OC(C(=O)N2CCN(Cc3ccc4c(c3)OCO4)CC2)=CC(C)C1CCCO (configuration not stated) | / | 0 | 2 | -1
C=C(C)CNC(=S)NNC(=O)CCn1c2cc(Cl)ccc2c2ccc(Cl)cc21 | 0 | -18 | 7 | -4
CCc1nnc(NS(=O)(=O)c2ccc(Nc3ccc([N+](=O)[O-])c4nonc34)cc2)s1 | 3 | -4 | 6 | 39*
CCCCCCc1ccc(-c2ncc(N)cn2)cc1 | 37 | 100* | 5 | 5
COc1ccc([N+](=O)[O-])c(S(=O)(=O)c2ccccc2)n1 | 56 | 96* | 42 | 20
CC=C1COC(C(=O)NCCCN2CCCC2=O)(C(F)(F)F)C=C1C=C(C)C (configuration not stated) | / | 0 | 9 | 6
COc1ccc(-c2nc(-c3ccc4c(c3)OCO4)[nH]c2-c2ccc(OC)cc2)cc1 | 6 | 87* | 16 | -4
FC(F)(F)c1cc(COC2CCCNC2c2ccccc2)cc(C(F)(F)F)c1 (configuration not stated) | / | -19 | 1 | 13
O=C(NN=Cc1cc([N+](=O)[O-])ccc1O)Nc1ccccc1 | / | 71 | 91* | 7
Cc1cc(C)nc(NS(=O)(=O)c2ccc(NC(=S)NC(=O)C3CCCC3)cc2)n1 | 8 | 86* | -1 | 1
